Results filed as inconclusive are left out. Calls of active or inactive are those of the source. The call rests on the fitted dose curve; in most records, active means well fitted curve in the direction sought with a large enough effect; inconclusive means small, poorly fitted or top-dose-only effect, or another doubt; inactive means no such curve, though single readings can be large; an effect the other way counts as inactive or inconclusive.
Legend:
[1] = tested on: MKL-1; assay: qHTS assay to identify novel small-molecules to repurpose for Merkel cell carcinoma treatment (AID 1296009); details: MCC and control cell lines, CellTiter-Glo viability, 72 h; series mostly up to 46 µM; further: nearly all actives have a fitted effect of over 60% in size; further: potency means the concentration at half of the fitted maximal effect
Method in brief: (§1)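 CellTiter-Glo luminescence after 72 hr compound exposure at 37 degree celsius gave cell viability. Libraries NPC and MIPE were run as 8- and 11-point dose responses; RLUs normalized to DMSO (negative) and no-cell (cytotoxicity) controls.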

[2] = tested on: MKL-2; assay: as above; details: MCC and control cell lines, CellTiter-Glo viability, 72 h; series mostly up to 46 µM
Method in brief: as §1

[3] = tested on: UISO; assay: as above; details: MCC and control cell lines, CellTiter-Glo viability, 72 h; series mostly up to 46 µM
Method in brief: as §1

[4] = tested on: WaGa; assay: as above; details: MCC and control cell lines, CellTiter-Glo viability, 72 h; series mostly up to 46 µM
Method in brief: as §1

[5] = tested on: NIH3T3; assay: as above; details: MCC and control cell lines, CellTiter-Glo viability, 72 h; series mostly up to 44.8 µM
Method in brief: as §1

[6] = tested on: C33A; assay: Primary qHTS to identify gynecologic anti-cancer compounds using libraries of approved drugs and bioactive compounds (AID 1345084); details: Gynecologic cancer cell panel viability, ATPlite luminescence, 48 h; series mostly up to 57.5 µM; further: nearly all actives have a fitted effect of over 55% in size
Method in brief: (§2)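 Five-point cytotoxicity, 48 h drug exposure at 37 C, 5% CO2, on cells seeded 16 h beforehand. ATP content read by ATPlite luminescence.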

[7] = tested on: CAOV3; assay: as above; details: Gynecologic cancer cell panel viability, ATPlite luminescence, 48 h; series mostly up to 57.5 µM
Method in brief: as §2

[8] = tested on: CASKI; assay: as above; details: Gynecologic cancer cell panel viability, ATPlite luminescence, 48 h; series mostly up to 57.5 µM
Method in brief: as §2

[9] = tested on: Es-2; assay: as above; details: Gynecologic cancer cell panel viability, ATPlite luminescence, 48 h; series mostly up to 57.5 µM
Method in brief: as §2

[10] = tested on: HeLa; assay: as above; details: Gynecologic cancer cell panel viability, ATPlite luminescence, 48 h; series mostly up to 57.5 µM
Method in brief: as §2
On the % scale 0 is the no-effect control and ±100 the full control effect.

O=c1cc(-c2ccc(O)c(O)c2)oc2cc(O)cc(O)c12
inactive: Potency [1] | Potency [2] | Potency [3]

CC1(C)[C@H]2CC[C@]3(C)[C@@H](C(=O)C=C4[C@@H]5C[C@@](C)(C(=O)O)CC[C@]5(C)CC[C@]43C)[C@@]2(C)CC[C@@H]1O
inactive: Potency [1] | Potency [2] | Potency [3] | Potency [4]

CCC=CC[C@H]1C(=O)CC[C@@H]1CC(=O)OC
inactive: Potency [1] | Potency [2] | Potency [3] | Potency [4]

CC(C)(C)c1[nH]cnc1C=c1[nH]c(=O)c(=Cc2ccccc2)[nH]c1=O
inactive: Potency [1]
active: Potency [2] 0.0605 µM | Potency [3] 0.0121 µM

N#CC(c1ccnc(NCCc2cccnc2)n1)c1nc2ccccc2s1 (stereo unspecified)
inactive: Potency [1] | Potency [2] | Potency [3]

C[C@H](CCC(=O)O)[C@H]1CC[C@H]2[C@H]3[C@@H](CC[C@]12C)[C@@]1(C)CC[C@@H](O)C[C@H]1C[C@@H]3O
inactive: Potency [1] | Potency [2] | Potency [3]

COc1cc2c(cc1OC)[C@@H]1Cc3ccc(OC)c(OC)c3CN1CC2
inactive: Potency [1] | Potency [3]
active: Potency [2] 18.7 µM

COc1cc(N2CCN(C)CC2)ccc1Nc1nc(N)c(C(=O)c2c(Cl)cccc2Cl)s1
inactive: Potency [1] | Potency [2] | Potency [3] | Potency [4]

O=C1C(c2c(O)[nH]c3ccccc23)=Nc2ccccc21
inactive: Potency [1] | Potency [2] | Potency [5] | Potency [4] | Potency [6] | Potency [7] | Potency [8] | Potency [9] | Potency [10]

CN[C@@H](C)[C@H]1[C@H](O)C[C@@]2(C)[C@@H]3CC[C@H]4C(C)(C)[C@@H](NC)CC[C@@]45C[C@@]35CC[C@]12C
inactive: Potency [1] | Potency [2] | Potency [5] | Potency [3] | Potency [4] | activity change, negative = cytotoxicity [6] 14.9% [at 11.6 µM] | activity change, negative = cytotoxicity [7] 7.65% [at 11.6 µM] | activity change, negative = cytotoxicity [8] 1.7% [at 11.6 µM] | activity change, negative = cytotoxicity [9] -1.65% [at 11.6 µM] | activity change, negative = cytotoxicity [10] 13.6% [at 11.6 µM]

NC(=O)c1ccc(N(C(N)=O)c2c(F)cccc2F)nc1-c1ccc(F)cc1F
inactive: Potency [1] | Potency [2] | Potency [5] | Potency [3] | Potency [4] | Potency [6] | Potency [7] | Potency [8] | Potency [9] | Potency [10]

COc1c(C)c2c(c(O)c1CC=C(C)CCC(=O)O)C(=O)OC2
active: Potency [1] 4.69 µM | Potency [2] 2.09 µM | Potency [3] 9.35 µM | Potency [4] 3.32 µM

CC=C1C2C=C(C)CC1(N)c1ccc(=O)[nH]c1C2 (stereo unspecified)
inactive: Potency [1] | Potency [2] | Potency [3] | Potency [4]

CCNC(=O)Nc1ccc(Oc2ncnc(N)c2C=NOC)cc1Cl
inactive: Potency [1] | Potency [2] | Potency [3] | Potency [4]

OC[C@H]1O[C@@H](OCCc2ccc(O)cc2)[C@H](O)[C@@H](O)[C@H]1O
inactive: Potency [1] | Potency [2] | Potency [3] | Potency [4] | Potency [6] | Potency [7] | Potency [8] | Potency [9] | Potency [10]

CCCCn1c(=O)n(Cc2ccccc2F)c(=O)c2[nH]c(Cc3ccc(NC(C)=O)cc3)nc21
inactive: Potency [1] | Potency [2] | Potency [3] | Potency [4] | Potency [6] | Potency [7] | Potency [8] | Potency [9] | Potency [10]

CC(C)(OCc1nn(Cc2ccccc2)c2ccccc12)C(=O)O
inactive: Potency [1] | Potency [2] | Potency [3] | Potency [4] | Potency [6] | Potency [8] | Potency [9] | Potency [10]

O=C1C(CCC(O)c2ccc(F)cc2)C(c2ccc(O)cc2)N1c1ccc(F)cc1 (stereo unspecified)
inactive: Potency [1] | Potency [2] | Potency [3] | Potency [4]

c1ccc(-c2oc3ncnc(NC[C@@H]4CCCO4)c3c2-c2ccccc2)cc1
inactive: Potency [1] | Potency [2] | Potency [3] | Potency [4] | Potency [6] | Potency [7] | Potency [8] | Potency [9] | Potency [10]

CN(C)c1nc(Cc2ccc(NC(=O)c3ccc(C(F)(F)F)cc3)cc2)nc(N(C)C)c1CC(=O)O
inactive: Potency [1] | Potency [2] | Potency [3] | Potency [4] | Potency [6] | Potency [7] | Potency [8] | Potency [9] | Potency [10]

COc1ccc2c(c1)CC[C@H]1[C@@H]2CC[C@]2(C)[C@@H](NCCCCCCN3C(=O)C=CC3=O)CC[C@H]12
inactive: Potency [1] | Potency [2] | Potency [3] | Potency [4]

N[C@@H](CC(=O)N1CCn2c(nnc2C(F)(F)F)C1)Cc1cc(F)c(F)cc1F
inactive: Potency [1] | Potency [2] | Potency [3] | Potency [4]

O=C(Nc1ccccc1)Nc1ccc(-c2ccc(C(=O)[C@H]3CCC[C@H]3C(=O)O)cc2)cc1
inactive: Potency [1] | Potency [2] | Potency [3] | Potency [4]

O=S(=O)(O)c1ccc2cc(N=Nc3cc(S(=O)(=O)O)c4cccnc4c3O)ccc2c1
inactive: Potency [1] | Potency [2] | Potency [3] | Potency [4] | Potency [6] | Potency [7] | Potency [8] | Potency [9] | Potency [10]

O=C(O)C1=CO[C@@H](O[C@@H]2O[C@H](CO)[C@H](O)[C@H](O)[C@H]2O)[C@@H]2C(CO)=CC[C@H]12
inactive: Potency [1] | Potency [2] | Potency [3] | Potency [4]

CO[C@H]1C=CO[C@@]2(C)Oc3c(C)c(O)c4c(O)c(c(C=NN5CCN(C)CC5)c(O)c4c3C2=O)NC(=O)C(C)=CC=C[C@H](C)[C@H](O)[C@@H](C)[C@@H](O)[C@@H](C)[C@H](OC(C)=O)[C@H]1C
inactive: activity change, negative = cytotoxicity [1] -4.29% [at 9.22 µM] | activity change, negative = cytotoxicity [2] -21.3% [at 9.22 µM] | activity change, negative = cytotoxicity [3] 4.05% [at 9.22 µM] | activity change, negative = cytotoxicity [4] -1.76% [at 9.22 µM]

CCCCOCCOc1nc(-c2ccc(C(=O)O)c(F)c2)sc1C
inactive: Potency [1] | Potency [2] | Potency [3] | Potency [4]

C[C@H](c1ccc(F)cc1CCCC(=O)O)N(c1cc(F)ccc1F)S(=O)(=O)c1ccc(Cl)cc1
inactive: Potency [1] | Potency [2] | Potency [3] | Potency [4] | Potency [6] | Potency [7] | Potency [8] | Potency [9] | Potency [10]

CC(C)c1c(C(=O)Nc2ccccc2)c(-c2ccccc2)c(-c2ccc(F)cc2)n1CC[C@H](O)C[C@@H](O)CC(=O)O
active: Potency [1] 18.7 µM | Potency [2] 10.5 µM | Potency [3] 14.8 µM | Potency [4] 23.5 µM

O=C(Nc1cccc(C(F)(F)F)c1)Nc1cc(S(=O)(=O)NC2CC2)ccc1-c1ccsc1
inactive: Potency [1] | Potency [2] | Potency [3] | Potency [4] | Potency [6] | Potency [7] | Potency [8] | Potency [9] | Potency [10]

NS(=O)(=O)c1cc(Cl)c(Cl)c(S(N)(=O)=O)c1
inactive: Potency [1] | Potency [2] | Potency [3] | Potency [4] | Potency [6] | Potency [7] | Potency [8] | Potency [9] | Potency [10]

Cc1c(-c2cccc3c(CCCOc4cccc5ccccc45)c(C(=O)O)n(Cc4cccnc4)c23)c(COc2ccc(N3CCN([S+](=O)([O-])N(C)C)CC3)cc2)nn1C
inactive: Potency [1] | Potency [2] | Potency [3] | Potency [4]

Cc1cc(C(C)Nc2ccccc2)c2nc(N3CCOCC3)cc(=O)n2c1 (stereo unspecified)
inactive: Potency [1] | Potency [2] | Potency [3] | Potency [4] | Potency [6] | Potency [7] | Potency [9] | Potency [10]

CC(C)C[C@@H](N)[C@H](O)C(=O)N[C@H](C(=O)N[C@H](C(=O)N[C@@H](CC(=O)O)C(=O)O)C(C)C)C(C)C
inactive: Potency [1] | Potency [2] | Potency [3] | Potency [4]

C[C@@H](NC(=O)c1ncnc(N)c1Cl)c1ncc(C(=O)Nc2cc(C(F)(F)F)c(Cl)cn2)s1
inactive: Potency [1] | Potency [2] | Potency [3] | Potency [4] | Potency [6] | Potency [7] | Potency [8] | Potency [9] | Potency [10]

O=C(NCCCCN1CCOCC1)c1cc2ccccc2o1
inactive: Potency [1] | Potency [2] | Potency [3] | Potency [4]

Cn1cnc(-c2cc3nccc(Oc4ccc(NC(=S)NC(=O)Cc5ccccc5)cc4F)c3s2)c1
inactive: Potency [1] | Potency [2] | Potency [4] | Potency [6] | Potency [8] | Potency [9]
active: Potency [3] 18.7 µM

CNc1nc(Nc2ccc(C(=O)N3CCOCC3)cc2OC)ncc1Cl
inactive: Potency [1] | Potency [2] | Potency [3] | Potency [4] | Potency [6] | Potency [8] | Potency [9] | Potency [10]

CC(=O)Nc1cccc(-n2c(=O)n(C3CC3)c(=O)c3c(Nc4ccc(I)cc4F)n(C)c(=O)c(C)c32)c1
inactive: Potency [1] | Potency [2] | Potency [3] | Potency [4] | Potency [6] | Potency [7] | Potency [8] | Potency [10]

CCN1C[C@H](C)n2c(c(O)c3c(=O)n(Cc4ccc(F)c(Cl)c4)nc(C(=O)NC)c32)C1=O
inactive: Potency [1] | Potency [2] | Potency [3] | Potency [4] | Potency [6] | Potency [7] | Potency [8] | Potency [9] | Potency [10]

Cc1nc(C(=O)NCC(=O)O)c(O)c2ccc(Oc3ccccc3)cc12
inactive: Potency [1] | Potency [2] | Potency [3] | Potency [4] | Potency [6] | Potency [7] | Potency [8] | Potency [9] | Potency [10]

Cc1ccccc1C(C(=O)NC1CCCCC1)N(C(=O)CNc1ccc(C#N)cc1)c1cccc(F)c1 (stereo unspecified)
inactive: Potency [1] | Potency [2] | Potency [3] | Potency [4] | Potency [6] | Potency [7] | Potency [8] | Potency [9] | Potency [10]

N#Cc1ccc(Oc2ccc3c(c2)COB3O)cc1
inactive: Potency [1] | Potency [2] | Potency [3] | Potency [4] | Potency [6] | Potency [7] | Potency [8] | Potency [9]

CN(CC=CC#CC(C)(C)C)Cc1cccc2ccccc12
inactive: Potency [1] | Potency [2] | Potency [3] | Potency [4]

CCOc1ccccc1N=Nc1c(C)[nH]n(-c2nc(-c3ccccc3)cs2)c1=O
inactive: Potency [1] | Potency [2] | Potency [3] | Potency [4]

COc1cc2ncn(-c3cc(OCc4ccccc4S(C)(=O)=O)c(C#N)s3)c2cc1OC
inactive: Potency [1] | Potency [2] | Potency [3] | Potency [4]

Fc1ccc(C(c2ccc(F)cc2)N2CCN(CC=Cc3ccccc3)CC2)cc1
inactive: Potency [1] | Potency [2] | Potency [3] | Potency [4]

CC1CCN(c2cc(N3CCN(C)CC3)ccc2NC(=O)c2cc(C#N)c[nH]2)CC1
inactive: Potency [1] | Potency [2] | Potency [3] | Potency [4] | Potency [6] | Potency [7] | Potency [8] | Potency [9] | Potency [10]

CN1CCN(c2cccc(Nc3nc4c(-c5ccc(S(C)(=O)=O)cc5)cccn4n3)c2)CC1
inactive: Potency [1] | Potency [2] | Potency [3] | Potency [4] | Potency [6] | Potency [7] | Potency [8] | Potency [9] | Potency [10]

— PubChem BioAssay (NCATS)
